Measured values taken from the supplement of paper PMC3334620.
The full ranking holds about 33,000 sequences; the median of “E-score (-0.5 to 0.5)” is about -0.016, and the highest 2% start at about 0.31. The entries come from a sample that favours the highest values as a whole.

Each sequence was assayed against Cst6 (UniProt P40535) (assay: PBM E-score (8-mer binding enrichment) (E-score (-0.5 to 0.5)); higher = stronger / more preferred TF binding). Conditions: protein concentration: 200 nM; construct: GST-DNA-binding domain.
Chain of UniProt P40535 (P40535 whole entry, the tested form may be a part): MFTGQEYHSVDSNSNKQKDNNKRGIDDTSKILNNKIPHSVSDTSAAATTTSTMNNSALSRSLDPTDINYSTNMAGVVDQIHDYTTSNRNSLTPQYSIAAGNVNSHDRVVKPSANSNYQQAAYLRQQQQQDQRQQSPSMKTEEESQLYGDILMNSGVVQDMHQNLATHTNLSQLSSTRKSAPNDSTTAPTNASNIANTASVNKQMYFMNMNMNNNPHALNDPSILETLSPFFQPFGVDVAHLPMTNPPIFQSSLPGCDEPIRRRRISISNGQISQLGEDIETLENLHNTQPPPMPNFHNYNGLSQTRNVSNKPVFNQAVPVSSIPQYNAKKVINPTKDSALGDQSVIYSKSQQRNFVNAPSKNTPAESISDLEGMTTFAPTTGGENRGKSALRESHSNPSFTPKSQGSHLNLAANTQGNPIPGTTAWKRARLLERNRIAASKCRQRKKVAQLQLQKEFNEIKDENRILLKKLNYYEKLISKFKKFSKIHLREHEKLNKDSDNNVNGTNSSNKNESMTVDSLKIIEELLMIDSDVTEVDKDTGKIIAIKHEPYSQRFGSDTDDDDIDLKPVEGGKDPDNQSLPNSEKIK
Method: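 Universal 'all 10-mer' protein binding microarrays (Agilent AMADID 015681) probed with GST-tagged S. cerevisiae TFs (full-length or DBD) made by in vitro transcription/translation (PURExpress), about 100-200 nM. Bound TF was detected with fluorescent anti-GST. Each ungapped 8-mer (which stands for itself and its reverse complement) is scored by the PBM enrichment score (E-score), a modified Wilcoxon-Mann-Whitney statistic from -0.5 to +0.5, computed with the Universal PBM Analysis Suite. Scale: above 0.35 generally sequence-specific binding.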
GGTCATAC was tested, and the “PBM E-score” value was 0.151.
CCAATGAA was tested, and the “PBM E-score” value was -0.187.
CACTTACG was tested, and the “PBM E-score” value was 0.351.
GTCGTCAA was tested, and the “PBM E-score” value was 0.147.
In the case of ACCGTAAG, the “PBM E-score” value is reported as 0.109.
With CGCCGAGC the “PBM E-score” value was 0.0842.
With GTGCGTCA the “PBM E-score” value was 0.432.
CTCGTCAC was tested, and the “PBM E-score” value was 0.349.
For GAGTCACC, the “PBM E-score” value was 0.0602.
ACGCTGGC was tested, and the “PBM E-score” value was -0.207.
For ACGGCGTA, the “PBM E-score” value was 0.358.
CCATAGCG was tested, and the “PBM E-score” value was -0.0739.
CCGATAGA was tested, and the “PBM E-score” value was -0.124.
CCTAGCGA was tested, and the “PBM E-score” value was -0.296.
With ATTTTACG the “PBM E-score” value was 0.316.
With ACGCCAAT the “PBM E-score” value was 0.223.
With GGATTGCA the “PBM E-score” value was 0.0154.
ACATCAAG was tested, and the “PBM E-score” value was 0.207.
In the case of CCCATAAA, the “PBM E-score” value is reported as -0.0662.
With TCGCGCCA the “PBM E-score” value was -0.0121.
With GAGGTGAC the “PBM E-score” value was 0.407.
In the case of ATCGACGA, the “PBM E-score” value is reported as 0.00463.
In the case of AACGTTAC, the “PBM E-score” value is reported as 0.137.
With AAGAACAA the “PBM E-score” value was 0.327.
With CGCGGCGA the “PBM E-score” value was 0.27.
In the case of CGCCGCGA, the “PBM E-score” value is reported as 0.241.
In the case of TATTTTAA, the “PBM E-score” value is reported as 0.259.
In the case of GGTCACGA, the “PBM E-score” value is reported as 0.0109.
In the case of ATCCTATC, the “PBM E-score” value is reported as -0.0914.
With AACAGAGG the “PBM E-score” value was -0.0721.
In the case of GCTAATTA, the “PBM E-score” value is reported as 0.166.
For AAGGTGAC, the “PBM E-score” value was 0.243.
With GATGCACC the “PBM E-score” value was -0.163.
For CGTGACGA, the “PBM E-score” value was 0.386.
With GTCATCCA the “PBM E-score” value was 0.383.
With AGATGACA the “PBM E-score” value was 0.283.
In the case of AACTAAGG, the “PBM E-score” value is reported as 0.0828.
For ACTCCGCG, the “PBM E-score” value was -0.0486.
With AAGCTATG the “PBM E-score” value was -0.0495.
For AGGCGGTA, the “PBM E-score” value was -0.225.
With AAATTACG the “PBM E-score” value was 0.336.
With CCTAATAA the “PBM E-score” value was 0.00168.
With AACGCCGG the “PBM E-score” value was -0.138.
For CATGAGAG, the “PBM E-score” value was 0.0742.
With AAAGATAA the “PBM E-score” value was 0.308.
AATTAATG was tested, and the “PBM E-score” value was 0.174.
For ATGCCGCG, the “PBM E-score” value was 0.233.
In the case of CGTCAATA, the “PBM E-score” value is reported as 0.349.
In the case of ACTACCGC, the “PBM E-score” value is reported as -0.0306.
For CCGGGTTA, the “PBM E-score” value was -0.281.
With TGCGTCAA the “PBM E-score” value was 0.318.
For AGGCTGCG, the “PBM E-score” value was -0.225.
In the case of CAAACCTC, the “PBM E-score” value is reported as -0.272.
With AAATAATC the “PBM E-score” value was 0.178.
GGTGTCTA was tested, and the “PBM E-score” value was 0.0529.
For CATCATGA, the “PBM E-score” value was 0.363.
In the case of AGTCATCC, the “PBM E-score” value is reported as -0.0119.
ATTCGATG was tested, and the “PBM E-score” value was 0.105.
For ATACGTAG, the “PBM E-score” value was 0.186.
In the case of GACGCATA, the “PBM E-score” value is reported as 0.315.
ATGTCAAG was tested, and the “PBM E-score” value was 0.235.
With AGGGCTTG the “PBM E-score” value was -0.0617.
With AATTTACG the “PBM E-score” value was 0.296.
For CTCCGCAC, the “PBM E-score” value was -0.0765.
GAGACGAA was tested, and the “PBM E-score” value was -0.099.
In the case of AATGTAAG, the “PBM E-score” value is reported as 0.192.
With AAGCCGAC the “PBM E-score” value was -0.231.
GGGGAGAA was tested, and the “PBM E-score” value was -0.161.
For AGAGTACC, the “PBM E-score” value was -0.135.
With CATATCCC the “PBM E-score” value was 0.0321.
In the case of CCAGCTCA, the “PBM E-score” value is reported as -0.146.
In the case of GATGATAA, the “PBM E-score” value is reported as 0.257.
In the case of AAAATAAT, the “PBM E-score” value is reported as 0.302.
GAGCAAAA was tested, and the “PBM E-score” value was 0.0129.
With GTAATAAA the “PBM E-score” value was 0.352.
GTAGCCGA was tested, and the “PBM E-score” value was -0.191.
For TTCTGCAA, the “PBM E-score” value was 0.138.
With CTATCGGA the “PBM E-score” value was -0.0998.
With GCACCAAA the “PBM E-score” value was 0.0915.
In the case of ACCCGACT, the “PBM E-score” value is reported as -0.16.
In the case of CAAACCCC, the “PBM E-score” value is reported as -0.178.
With CGTATGAC the “PBM E-score” value was 0.443.
With CAACACTG the “PBM E-score” value was 0.0167.
GTAGCGAC was tested, and the “PBM E-score” value was -0.304.
ACGAACAC was tested, and the “PBM E-score” value was 0.138.
For TGCTACAA, the “PBM E-score” value was 0.0326.
With GAATGTCA the “PBM E-score” value was 0.206.
For CAACAGCA, the “PBM E-score” value was 0.00053.
For ACCGTCAG, the “PBM E-score” value was -0.0719.
GGAGCTGA was tested, and the “PBM E-score” value was -0.207.
For CGTCAGAA, the “PBM E-score” value was 0.286.
For TAATGAGA, the “PBM E-score” value was 0.0949.
TTACATAA was tested, and the “PBM E-score” value was 0.433.
For GGGTGACC, the “PBM E-score” value was -0.0338.
In the case of CCGGCACC, the “PBM E-score” value is reported as -0.146.
With ACCTATTA the “PBM E-score” value was 0.0751.
For AGCAGCTC, the “PBM E-score” value was -0.28.
With TATTTAAA the “PBM E-score” value was 0.308.
ATCCCGAA was tested, and the “PBM E-score” value was 0.00888.
